# Data published in publication PMC4336329 (PLoS ONE, 2015).
# In all, about 310,000 compounds went through this assay and about 14,000 (4.5%) showed an effect of 50% or more. Effects have a minus sign here. The sample as a whole holds a higher share of strong results than the screen did.
# Target: human ether-à-go-go-related gene (hERG) potassium channel (human, UniProt Q12809)
# Experiment: primary screen, population patch clamp on CHO cells stably expressing hERG; higher = less effect of the substance
# 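Also: peak tail current of the secondary pulse compared with the same well before compound.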
# Chain of human ether-à-go-go-related gene (hERG) potassium channel (Q12809 whole entry, looked up): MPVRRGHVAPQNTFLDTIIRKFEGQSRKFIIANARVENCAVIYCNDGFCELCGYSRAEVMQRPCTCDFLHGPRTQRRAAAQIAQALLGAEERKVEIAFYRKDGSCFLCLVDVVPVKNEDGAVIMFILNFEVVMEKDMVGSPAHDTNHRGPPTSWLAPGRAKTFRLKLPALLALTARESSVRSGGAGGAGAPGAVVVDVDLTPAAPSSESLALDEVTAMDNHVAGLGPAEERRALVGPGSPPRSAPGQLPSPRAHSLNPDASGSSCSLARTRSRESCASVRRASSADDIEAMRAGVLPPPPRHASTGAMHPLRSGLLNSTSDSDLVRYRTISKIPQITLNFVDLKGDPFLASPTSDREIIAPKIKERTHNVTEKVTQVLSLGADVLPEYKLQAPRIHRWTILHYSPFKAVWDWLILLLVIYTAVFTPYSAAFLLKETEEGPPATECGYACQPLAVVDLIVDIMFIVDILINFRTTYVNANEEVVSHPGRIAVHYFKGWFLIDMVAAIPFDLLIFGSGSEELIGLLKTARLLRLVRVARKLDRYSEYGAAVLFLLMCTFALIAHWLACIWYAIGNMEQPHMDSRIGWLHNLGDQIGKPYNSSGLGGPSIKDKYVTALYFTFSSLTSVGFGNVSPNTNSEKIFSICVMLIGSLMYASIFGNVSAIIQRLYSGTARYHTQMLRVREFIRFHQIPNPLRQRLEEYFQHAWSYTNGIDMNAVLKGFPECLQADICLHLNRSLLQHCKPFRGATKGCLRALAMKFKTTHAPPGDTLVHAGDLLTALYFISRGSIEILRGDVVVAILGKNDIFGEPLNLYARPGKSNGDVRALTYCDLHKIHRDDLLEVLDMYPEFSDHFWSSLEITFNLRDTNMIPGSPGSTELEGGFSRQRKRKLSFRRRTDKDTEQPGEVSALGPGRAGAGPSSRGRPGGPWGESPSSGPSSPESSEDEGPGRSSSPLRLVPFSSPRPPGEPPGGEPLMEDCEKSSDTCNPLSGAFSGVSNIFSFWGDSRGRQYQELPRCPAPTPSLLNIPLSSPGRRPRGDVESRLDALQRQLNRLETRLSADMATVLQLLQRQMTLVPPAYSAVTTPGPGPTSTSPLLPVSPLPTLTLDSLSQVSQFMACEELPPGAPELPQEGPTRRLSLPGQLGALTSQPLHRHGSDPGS
row,Compound,"hERG current change (%, negative = inhibition) at 10uM [%]"
1,O=C1C2CCCN2C(c2ccccc2)N1c1nccs1 (stereo not shown),17.7
2,CCN(CC)CCCn1c2c(c(SCC(=O)Nc3ccc(F)c(F)c3)nc1=O)CCC2,-55.1
3,Cc1nn(-c2ccc(Cl)cc2Cl)c(=O)c2ccccc12,-11.3
4,O=C(CCS(=O)(=O)c1ccc2c(c1)NC(=O)CS2)NCCc1ccccc1,8.31
5,CC(C)CCN(Cc1ccco1)S(=O)(=O)c1ccc(-c2ccc(=O)[nH]n2)s1,-0.664
6,Cc1cc(=O)n2nc(N3CCCC(C(=O)N4CCOCC4)C3)sc2n1 (stereo not shown),3.1
7,CN(CCOc1ccc(Cl)cc1)Cc1cccc(S(=O)(=O)N(C)C)c1,-56.5
8,Cl.Nc1nonc1C(=O)NCCNCc1c(OCc2ccccc2F)ccc2ccccc12,-11.9
9,COc1ccccc1CNC(=O)CCC(=O)n1ncc2cc(C)ccc21,0.647
10,Cc1cc(Cl)ccc1OCC(=O)N/N=C/c1ccncc1,-14.9
11,Cc1ccc(-n2ncc3c2CC(C)(C)CC3NC(=O)CCc2ccncc2)cc1 (stereo not shown),-72.2
12,COc1ccc2oc(C)c(C(=O)NN)c2c1,-1.4
13,CCN(CC)C(=O)C1CCCN(Cc2ccccc2)C1 (stereo not shown),9.57
14,Cc1ccc(N2C(=O)C3C4CC(=O)C(c5ccccc54)C3C2=O)cc1C (stereo not shown),-12.3
15,O=C(c1ccc(Cl)c(S(=O)(=O)N2CCCCCC2)c1)N1CCN(c2ccc(O)cc2)CC1,-50.4
16,c1ccc(-c2nc(CSc3n[nH]c(-c4cccs4)n3)cs2)cc1,-15.1
17,Cc1ccccc1-c1nnn(Cc2ccc(F)cc2Cl)n1,10.6
18,CC(O)[C@H]1CNC(=O)C(=O)N1CCc1cccc(F)c1 (stereo partly shown),21
19,COc1ccc(CNC(=O)C2COc3ccccc3O2)c(OC)c1 (stereo not shown),-26.4
20,CC1(C)C2CCC1(CS(=O)(=O)N1CCOCC1)C(=O)C2 (stereo not shown),-1.75
21,COc1ccc(S(=O)(=O)NC(C)C(=O)NCc2ccccn2)cc1Cl (stereo not shown),7.6
22,CC1(C)CC(=O)C(C=NCCN2CCN(C(=O)c3ccc(Br)cc3)CC2)=C(O)C1,-48.2

row,Compound,"hERG current change (%, negative = inhibition) at 10uM [%]"
1,COc1cc2c(cc1NC(=O)C(C)OC(=O)C1CC(=O)N(Cc3ccco3)C1)oc1ccccc12 (stereo not shown),-1.77
2,CCn1cc(C2N3CC4(C)CN2CC(C)(C3)C4=O)c2ccccc21 (stereo not shown),7.47
3,CCOc1ccc(NC(=O)CN(C)C(=O)CCCc2c[nH]c3ccccc23)cc1OCC,-3.25
4,CC(C)N1CCN(CC2COc3ccccc3O2)CC1.Cl (stereo not shown),-19.4
5,CCOC(=O)c1sc(NC(=O)CCN2CCCCCC2)c(C(=O)OCC)c1C,-24.7
6,COc1ccc(C2C(C(=O)c3sc(C)nc3C)=C(O)C(=O)N2CCN(C)C)cc1 (stereo not shown),-6.4
7,CCOc1ccc(CN2CCN(Cc3cccc4nonc34)CC2CCO)cc1 (stereo not shown),-77.1
8,COc1ccc(CCNC(=O)c2cc(-c3ccncc3)nc3c(Cl)cccc23)cc1OC,-66.9
9,C=CCn1c(Sc2nnc(C)s2)nc2c1c(=O)[nH]c(=O)n2C,11.2
10,O=C(Nc1ccc2c(c1)CCC2)C1CCN(c2ncccn2)CC1,20.6
11,OCCNc1nc(OCC(F)(F)F)nc(N2CCN(C34CC5CC(CC(C5)C3)C4)CC2)n1,-37.9
12,Cc1nn(C(C)C(=O)NCCCN(Cc2ccccc2)C(C)C)c(=O)c2c1sc1ccccc12 (stereo not shown),-11.7
13,CC(=O)Nc1ccc(NC(=O)c2cc[n+]([O-])cc2)cc1,25.2
14,CCn1c(SCC(=O)NC2CC2)nnc1-c1cccc(OC)c1,-66.6
15,Cc1ccc(S(=O)(=O)N2CCOCC2)cc1NC(=O)c1cc([N+](=O)[O-])ccc1N1CCOCC1,-67.7
16,COCCCNc1nnc(Cc2ccccc2)c2ccccc12,-31.4
17,COc1ccccc1CC(=O)NCCc1c[nH]c2ccccc12,5.81
18,CC1CCN(S(=O)(=O)c2ccc(NC(=O)CN3CCN(C)CC3)cc2)CC1,-16
19,COc1cc(C(=S)N2CCOCC2)ccc1OC(=O)c1ccc([N+](=O)[O-])cc1[N+](=O)[O-],17.1
20,CCCCNC(=O)/C(=C\c1ccc([N+](=O)[O-])o1)NC(=O)c1ccccc1,-39.8
21,COCC1CCN(Cc2cn[nH]c2-c2ccc(OC)c(F)c2)C1 (stereo not shown),-4.22
